Drawing on PubChem BioAssay AID717 (Columbia University Molecular Screening Center, 2007), this text covers activation for 96 compounds.

In all, about 91,000 compounds went through this assay and about 40 (0.04%) were called active. Only a sample is shown. Values without a mark were called inactive. Cut-off read from the data, not from the text of the source: active = activation above about 37%; inactive = the rest.

Chain of Bifunctional epoxide hydrolase 2 (Homo sapiens) (P34913 whole entry, looked up): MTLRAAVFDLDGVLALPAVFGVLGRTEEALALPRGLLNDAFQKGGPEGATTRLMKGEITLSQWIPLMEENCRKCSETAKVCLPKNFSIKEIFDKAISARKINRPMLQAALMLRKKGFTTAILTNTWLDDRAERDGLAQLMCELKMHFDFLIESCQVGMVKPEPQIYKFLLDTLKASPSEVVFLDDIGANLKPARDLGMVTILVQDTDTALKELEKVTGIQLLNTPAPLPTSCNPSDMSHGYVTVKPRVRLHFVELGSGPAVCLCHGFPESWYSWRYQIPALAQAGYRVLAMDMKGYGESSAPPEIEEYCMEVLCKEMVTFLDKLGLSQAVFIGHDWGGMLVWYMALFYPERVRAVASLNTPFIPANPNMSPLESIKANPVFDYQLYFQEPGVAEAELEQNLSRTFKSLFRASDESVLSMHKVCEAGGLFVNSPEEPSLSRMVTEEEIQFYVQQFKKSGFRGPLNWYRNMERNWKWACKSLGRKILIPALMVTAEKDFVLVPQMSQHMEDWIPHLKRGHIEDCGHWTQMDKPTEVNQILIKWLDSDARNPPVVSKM

This assay concerns the target Bifunctional epoxide hydrolase 2 (Homo sapiens) (UniProt P34913). Description: sEH enzyme activity enhancers – biochemical, human sEH, primary screen (AID 717). Particulars: purified human sEH enzymatic activity, activator screen; at 2 µM; hits give high values.
Regarding `COc1ccc(C)cc1NC(=O)CCC(=O)Nc1nnc(C(F)(F)F)s1`, the activation is -15.1%.
In the case of `Cc1nnsc1S(=O)(=O)Cc1ccccc1Cl` it was -3.8%.
In the case of `CCCCNC(=O)c1onc(CSc2cccc(OC)c2)c1C(=O)O`, the activation is 11.8%.
Turning to `CS(=O)(=O)N1CCN(c2ccc(C(=O)NC3C4CC5CC(C4)CC3C5)cc2[N+](=O)[O-])CC1` (stereo unspecified), the activation was 8.8%.
As for `C(=N/N1CCN(c2ccccc2)CC1)/c1cccs1`, the activation was 4.8%.
In the case of `COCCCNC(NC(=O)c1ccc(C)cc1)C(Cl)(Cl)Cl` (stereo unspecified) it was 18.3%; in that of `CCOC(=O)C1=C(CN2CCc3ccccc32)NC(=O)NC1c1cc(C)ccc1C` (stereo unspecified), 7.8%; in that of `Nc1ccc(-c2sc(N)nc2-c2ccccc2)cc1`, 10.7%.
Turning to `COCC(C)NC(=O)c1ccc(-n2nc(C(F)(F)F)cc2-c2cccs2)cc1` (stereo unspecified), the activation was 3.4%.
For `CC(=O)c1cn(CCCCCCCCCCn2cc(C(C)=O)c(=O)[nH]c2=O)c(=O)[nH]c1=O` the value was 3.2%; for `Cc1csc(=NC(=O)c2ccccc2)n1CCO`, 7.3%.
In the case of `CCc1ccc(C(=O)CSc2nnc(C)c(=O)[nH]2)cc1` it was -0.4%; in that of `CCCn1nnnc1NC(=O)COc1ccc(Cl)cc1C`, 36.8%.
For `COc1ccccc1CNC(=O)c1ccc(SC)cc1OC` the value was 1%; for `Cc1nn(C)cc1/C=C1\CCC/C(=C\c2cn(C)nc2C)C1=O`, 11.7%.
`CCN(CC)c1nc(-c2ccccc2)cc(C(F)(F)F)c1C#N`: the activation is 30.7%.
For `Nc1c(-c2cccc(Cl)c2)cnn1-c1cccc([N+](=O)[O-])c1` the value was 0.1%; for `O=c1c2ccccc2c(-c2ccc(Br)cc2)nn1Cc1ccccc1`, -4.3%.
For `O=C(COC(=O)c1ccccc1NC(=O)c1ccco1)Nc1ccc2c(c1)OC(F)(F)O2` the value was -28.9%; for `CCCCNCc1ccc(SC)cc1`, -8.5%; for `NC(=O)N1CCCC1C(=O)Nc1ccc(Cl)c(Cl)c1` (stereo unspecified), -4.5%.
In the case of `CCCCNC(=O)CSc1nc2ccc(NC(=O)CSc3nnc(COc4ccccc4C)n3C)cc2s1` it was -88.3%.
As for `Cc1cc(C(=O)OCC(=O)Nc2ccc(F)c(F)c2)c(C)o1`, the activation is -9.4%.
In the case of `COc1ccc(CCNC(=S)NC(=O)/C=C/c2ccc(C)cc2)cc1OC` it was 3.7%; in that of `CC1=NN(Cc2ccccc2)C(=O)/C1=C/c1ccc(N(C)C)cc1`, 4.2%; in that of `CCn1cc(C(=O)N/N=C(/C)c2ccc(F)cc2)c(=O)c2cc(F)c(N3CCCC3)cc21`, 11.6%.
For `COc1ccc(NS(=O)(=O)c2ccc(NC(=S)NC(=O)CC(C)C)cc2)cc1` the value was 1.9%.
With `O=C(NCCCN1CCOCC1)c1cc2c(s1)CCC2`, the activation is -5.4%.
For `O=C(CN1C(=O)NC(Cc2ccccc2)(Cc2ccccc2)C1=O)NCC1CCCCC1` the value was 11.9%; for `O=C(OCN1C(=O)c2ccccc2C1=O)/C(=C\c1ccco1)NC(=O)c1ccccc1`, -78.7%.
As to `COC(=O)CNC(=O)c1ccccc1[N+](=O)[O-]`, the activation was 18.9%.
Consider `CCOc1ccc(C(CCc2ccccc2)NC(=O)c2ccc(OC)c(OC)c2)cc1OCC` (stereo unspecified), for which the activation is 23.3%.
For `CC(CNc1ccc([N+](=O)[O-])cc1)NC(=O)c1ccccc1Br` (stereo unspecified) the value was 5%; for `C=CCn1c(-c2ccc(Cl)cc2)ccc(C#N)c1=O`, 2.9%; for `COc1ccc2c(c1)SC(C)CC2=O` (stereo unspecified), 13.9%.
In the case of `CC1(C)CC(=O)C(C=NCCN2CCN(C(=S)Nc3cccc(Cl)c3)CC2)=C(O)C1` it was -11.3%; in that of `Cc1ccc(-c2csc(N(Cc3ccco3)C(=O)c3cccs3)n2)cc1`, 11.6%.
`CCOC(=O)NNC(=O)c1ccc(Cl)cc1`: the activation is 0.5%.
Turning to `CC(Oc1ccc(Cl)cc1Cl)C(=O)/C=C/N(C)C` (stereo unspecified), the activation is -10%.
In the case of `COc1ccc(/C=N/Nc2nc3ccccc3c(=O)[nH]2)cc1` it was 10%; in that of `O=[N+]([O-])c1ccc(NCCCN2CCOCC2)c(Cl)c1`, -17.1%; in that of `Clc1ccc(-n2nnnc2CN2CCCCC2)cc1Cl`, -4%.
In the case of `C=CCOC(=O)C1=C(C)NC(C)=C(C(=O)OCC=C)C1c1cccs1` it was 8.4%; in that of `COc1ccc(-c2cc(C(=O)n3cnc4ccccc43)c3ccccc3n2)cc1`, 11.7%; in that of `COc1cc(C(=O)N2CCN(C/C=C/c3ccccc3)CC2)cc(OC)c1C`, 11.7%.
For `CCCCNC(=S)NNC(=O)c1cc(C)on1` the value was -1.6%; for `CN(CC#CCC(c1ccccc1)c1ccccc1)C(C)(C)C`, -4.2%.
Take `CC(C)(C)c1cc2cccnc2n1Cc1ccccc1`: the activation is -9.8%.
For `COc1cc(C2C(C(=O)OCCC#N)=C(C)NC3=C2S(=O)(=O)c2ccccc23)cc(OC)c1OC` (stereo unspecified) the value was -9%.
As for `c1ccc(CSc2ncnc3c2sc2nc(N4CCOCC4)c4c(c23)CCCC4)cc1`, the activation was -8.4%.
For `c1cnc(Nc2nc(-c3ccc4ccccc4c3)cs2)nc1` the value was 9.6%; for `c1ccc2c(CSCc3nc4ccccc4[nH]3)cccc2c1`, -10.8%; for `CCOC(=O)c1c(NC(=O)c2ccc(N3CCOCC3)c([N+](=O)[O-])c2)sc(C)c1C`, -11.3%.
As for `O=C(CN1CCN(S(=O)(=O)c2ccc(Cl)s2)CC1)NCc1ccc(Cl)cc1`, the activation is 0.3%.
For `COc1ccc(C(=S)Nc2ccccc2)cc1` the value was -3.8%; for `Cc1nn(-c2ccccc2)c(Cl)c1C(=O)Nc1ccccc1`, 2%; for `O=C(CNC(=O)c1cc2c(s1)CCC2)Nc1ccccc1Br`, -12.2%.
In the case of `CCNC(=S)N1CCN(C(=O)c2ccco2)CC1` it was 1%; in that of `COc1cc(/C=N/O)cc(Br)c1OS(=O)(=O)c1ccc(C)cc1`, 12.9%; in that of `CCOC(=O)COc1cc(OCC(=O)OCC)c2c(=O)cc(-c3ccccc3)oc2c1`, 15.3%.
In the case of `Cc1ccc(C(=O)NNC(=O)OC(C)(C)C)c(Cl)c1` it was 2%; in that of `Cc1ccc(NC(=S)N/N=C2/CCCc3c(C)cc(C)cc32)cc1`, 9.9%.
As for `O=C(CCC(=O)OCc1cccc(C(=O)Oc2ccccc2)c1)Nc1cccc2ccccc12`, the activation is -9.6%.
For `O=C(CSCc1c(Cl)cccc1Cl)NN1C(=O)c2ccccc2C1=O` the value was -21.2%; for `Cc1ccc(N2C(=O)C(Cc3ccccc3)NC2=S)cc1` (stereo unspecified), -3.9%.
As to `COc1ccc(NC(=O)CSc2nc(N)c(-c3ccccc3)c(=O)[nH]2)cc1`, the activation was -3.7%.
Take `Cc1nn(C)c(Oc2ccccc2)c1[N+](=O)[O-]`: the activation is -3%.
In the case of `O=C(CSc1ccc(/C=N/NC(=O)c2cccc(F)c2)o1)Nc1ccccc1`, the activation is -79%.
Turning to `CCOc1c2ccc(C(=O)NCc3ccc(OC(F)(F)F)cc3)cc2nn1C`, the activation was -0.5%.
For `CC1=NN(C(=O)c2ccccc2Br)C(O)(c2cccnc2)C1` (stereo unspecified) the value was -13.7%.
As for `Cc1nn(-c2ccccn2)c2c1C(c1ccncc1)C1=C(CC(C)(C)CC1=O)N2` (stereo unspecified), the activation was 3.8%.
Consider `Cc1ccc(Oc2ccc3c(c2)C(=O)N(c2cccc4cccnc24)C3=O)cc1`, for which the activation was -10.3%.
Turning to `Cc1cc(C)c2c(-n3cccc3)c(C(=O)NNS(=O)(=O)c3ccc(F)cc3)sc2n1`, the activation is 11.1%.
For `Cc1nn(C)cc1C(=O)NNC(=S)Nc1ccc(Cl)cc1` the value was -12.9%; for `O=C(NC1=NCCS1)[C@H](Cc1ccccc1)N1C(=O)c2ccccc2C1=O`, -7.6%; for `CCCCNC(=O)CCn1c(=S)[nH]c2cc3c(cc2c1=O)OCO3`, -13.6%.
For `O=C(c1cccc(F)c1)N1CCN(c2ccc([N+](=O)[O-])c(N3CCCCC3)c2)CC1`, the activation is -8.2%.
For `COc1ccc(N(CC(=O)N/N=C/c2cccc3c2OCCO3)S(=O)(=O)c2ccc(NC(C)=O)cc2)cc1` the value was 5.2%.
For `COc1ccccc1-c1n[nH]c2c1[C@H](C)CC[C@H]2C(C)C` the value was 15.1%.
In the case of `COc1cccc2c1OCC(C(=O)NCc1ccc(Cl)cc1Cl)=C2` it was -78.6%; in that of `COc1ccc([N+](=O)[O-])cc1NC(=O)CCc1ccccc1`, -7.7%.
Turning to `CCn1c2ccccc2c2cc(NC(=O)C/C(C)=N/NC(=O)c3ccccc3N)ccc21`, the activation was -2.8%.
In the case of `COc1ccccc1CSc1nc2ccccc2[nH]1`, the activation is 2.2%.
For the compound `O=C(CNC(=O)c1ccccc1)NCC(=O)OCc1ccc(Cl)cc1`, the activation is 5.3%.
For `c1ccc(-n2nnnc2NC2CCCCCC2)cc1` the value was 12.5%.
In the case of `COc1ccc(C(=O)NC(=S)Nc2ccccc2N2CCN(S(C)(=O)=O)CC2)cc1OC` it was -12%; in that of `Cc1nnc(NC(=O)CSc2nc(C3CCCCC3)nc3ccccc23)s1`, 1.6%.
As to `Cc1c(C(=O)OC(C)C)sc(NC(=O)c2cccnc2)c1C#N`, the activation is -4.7%.
In the case of `Cc1ccc(NC(=S)Nc2ncccc2C)c(C)c1` it was -5.2%; in that of `CCOC(=O)C1CN(S(=O)(=O)c2ccc(F)cc2)C1`, 6.7%.
Turning to `CCCC(=O)NC(Nc1ccccc1OC)C(Cl)(Cl)Cl` (stereo unspecified), the activation is -3.9%.
In the case of `CC(C)C(=O)OCC(=O)Nc1ccc2c(c1)CCC2` it was -1.7%.
For `Cc1ccc(S(=O)(=O)N(CC(=O)N/N=C/c2ccc(F)cc2)c2cccc3cccnc23)cc1` the value was 6.1%; for `N#Cc1c(C(F)(F)F)cc(-c2ccccc2)nc1SCC(=O)N1CCOCC1`, 0.7%.
For `N#C/C(=C1/CCCN1)c1ccccn1` the value was -2.3%.
As for `Cc1cc(C)cc(OCC(=O)NNC(=O)c2cc3ccccc3oc2=O)c1`, the activation was 2%.
